PubChem BioAssay (EPA / NIEHS)
Some compounds were tested as several samples or in several runs, with calls that do not always agree. The source made the active and inactive calls. The calls were made as follows: active = hit-call score of the fitted dose curve at least 0.9, where 1 is the maximum; inactive = score below 0.9.

Legend:
[1] = read-out: TIMP metallopeptidase inhibitor 1 (TIMP1), TIMP1 (gene 7076); assay: BSK_hDFCGF_TIMP1: BioMAP Diversity Plus: hDFCGF Assay for TIMP metallopeptidase inhibitor 1 (TIMP1) Biomarker Activity (AID 2283062); settings: primary human foreskin fibroblasts; actives raise or lower the signal
How it was run: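 Human foreskin fibroblast primary cultures dosed for 24 h; secreted/surface TIMP-1 quantified by ELISA. Bidirectional curve fitting against DMSO baseline; cytotoxicity tracked in parallel cultures by SRB total-protein staining.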

[2] = read-out: Monokine induced gamma interferon (MIG), CXCL9 (gene 4283); assay: BSK_hDFCGF_MIG: BioMAP Diversity Plus: hDFCGF Assay for Monokine induced gamma interferon (MIG) Biomarker Activity (AID 2283063); settings: primary human foreskin fibroblasts; actives raise or lower the signal
How it was run: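 MIG/CXCL9 measured by ELISA 24 h after dosing primary human skin fibroblasts. Activity fitted in both directions against DMSO controls. Cytotoxicity was checked in parallel cultures by SRB staining read at 560 nm.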

[3] = read-out: Matrix Metallopeptidase 1 (MMP1), MMP1 (gene 4312); assay: BSK_hDFCGF_MMP1: BioMAP Diversity Plus: hDFCGF Assay for Matrix Metallopeptidase 1 (MMP1) Biomarker Activity (AID 2283064); settings: primary human foreskin fibroblasts; actives raise or lower the signal
How it was run: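 ELISA read-out of MMP1 from human foreskin fibroblasts (primary skin cells), 24 h post-dose. Gain or loss of signal was fitted bidirectionally versus DMSO negative control; cytotoxicity was checked by SRB in parallel cultures.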

[4] = read-out: Vascular cell adhesion molecule 1 (VCAM1), VCAM1 (gene 7412); assay: BSK_hDFCGF_VCAM1: BioMAP Diversity Plus: hDFCGF Assay for Vascular cell adhesion molecule 1 (VCAM1) Biomarker Activity (AID 2283065); settings: primary human foreskin fibroblasts; actives raise or lower the signal;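 as to AC50: VCAM-1 protein level quantified by ELISA after 24 h chemical exposure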
How it was run: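 Human foreskin fibroblast primary cells dosed with chemical, VCAM-1 measured by ELISA at 24 h. Bidirectional curve fitting relative to DMSO as negative control/baseline.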

[5] = read-out: Plasminogen activator inhibitor-1 (PAI1), SERPINE1 (gene 5054); assay: BSK_hDFCGF_PAI1: BioMAP Diversity Plus: hDFCGF Assay for Plasminogen activator inhibitor-1 (PAI1) Biomarker Activity (AID 2283066); settings: primary human foreskin fibroblasts; actives raise or lower the signal
How it was run: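 ELISA readout of PAI-1 from primary human skin fibroblast cultures, 24 h after compound addition. Gain or loss of signal was fitted bidirectionally against DMSO baseline.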

[6] = read-out: Intercellular Adhesion Molecule 1 (ICAM1), ICAM1 (gene 3383); assay: BSK_KF3CT_ICAM1: BioMAP Diversity Plus: KF3CT Assay for Intercellular Adhesion Molecule 1 (ICAM1) Biomarker Activity (AID 2283067); settings: primary human keratinocytes with fibroblasts; actives raise or lower the signal
How it was run: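 Human keratinocyte–foreskin fibroblast co-culture was treated for 24 h. Cell-surface ICAM-1 was quantified by ELISA, fitted bidirectionally relative to DMSO. Cytotoxicity was checked in parallel cultures by SRB total-protein staining.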

[7] = read-out: Interferon-gamma inducible Protein 10 (IP10), CXCL10 (gene 3627); assay: BSK_KF3CT_IP10: BioMAP Diversity Plus: KF3CT Assay for Interferon-gamma inducible Protein 10 (IP10) Biomarker Activity (AID 2283068); settings: primary human keratinocytes with fibroblasts; actives raise or lower the signal
How it was run: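 ELISA read-out of IP-10 after 24 h chemical dosing of human skin primary co-culture (keratinocytes, foreskin fibroblasts). Gain or loss of signal relative to DMSO, bidirectional curve fit.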

[8] = BSK_KF3CT_SRB: Viability Assessment in the BioMAP Diversity Plus: KF3CT Assay (AID 2283069); settings: primary human keratinocytes with fibroblasts;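 also: total protein by sulforhodamine B staining as a cytotoxicity measure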
How it was run: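 SRB read-out at 560 nm (0.1% stain, TCA-fixed cells) gauges overt cytotoxicity in a human skin keratinocyte–fibroblast co-culture 24 h post-dosing. Signal change was fitted bidirectionally relative to DMSO control.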

[9] = read-out: Interleukin-1 alpha (IL1a), IL1A (gene 3552); assay: BSK_KF3CT_IL1a: BioMAP Diversity Plus: KF3CT Assay for Interleukin-1 alpha (IL1a) Biomarker Activity (AID 2283070); settings: primary human keratinocytes with fibroblasts; actives raise or lower the signal
How it was run: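 Primary skin co-culture (keratinocytes, foreskin fibroblasts), 24 h exposure; ELISA for IL-1a; bidirectional curve fit vs DMSO.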

[10] = read-out: TIMP metallopeptidase inhibitor 2 (TIMP2), TIMP2 (gene 7077); assay: BSK_KF3CT_TIMP2: BioMAP Diversity Plus: KF3CT Assay for TIMP metallopeptidase inhibitor 2 (TIMP2) Biomarker Activity (AID 2283071); settings: primary human keratinocytes with fibroblasts; actives raise or lower the signal
How it was run: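 ELISA readout of TIMP-2 in keratinocyte plus foreskin fibroblast co-cultures (human skin primary cells), 24 h post-dose. Gain or loss of signal fitted relative to DMSO.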

[11] = read-out: Transforming growth factor beta 1 (TGFb1), TGFB1 (gene 7040); assay: BSK_KF3CT_TGFb1: BioMAP Diversity Plus: KF3CT Assay for Transforming growth factor beta 1 (TGFb1) Biomarker Activity (AID 2283072); settings: primary human keratinocytes with fibroblasts; actives raise or lower the signal
How it was run: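 Read-out: ELISA for TGF-b1 in keratinocyte/foreskin fibroblast human skin co-culture, 24 h after dosing; bidirectional curve fit vs DMSO baseline; gain or loss of signal scored.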

[12] = read-out: C-C motif chemokine 2 (Homo sapiens) (UniProt P13500); assay: BSK_KF3CT_MCP1: BioMAP Diversity Plus: KF3CT Assay for Monocyte Chemoattractant Protein 1 (MCP1/CCL2) Biomarker Activity (AID 2283073); settings: primary human keratinocytes with fibroblasts; actives raise or lower the signal
How it was run: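 Human keratinocyte–foreskin fibroblast co-culture; MCP-1 measured by ELISA 24 h after dosing. Bidirectional fit vs DMSO; cytotoxicity tracked by SRB total protein in parallel cultures.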

[13] = read-out: Matrix Metallopeptidase 9 (MMP9), MMP9 (gene 4318); assay: BSK_KF3CT_MMP9: BioMAP Diversity Plus: KF3CT Assay for Matrix Metallopeptidase 9 (MMP9) Biomarker Activity (AID 2283074); settings: primary human keratinocytes with fibroblasts; actives raise or lower the signal;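 as to AC50: MMP9 protein level quantified by ELISA in the co-culture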
How it was run: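 ELISA read-out of MMP-9 at 24 h post-dosing in a co-culture of human skin keratinocytes and foreskin fibroblasts. Gain or loss of signal was fitted in both directions against DMSO.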

[14] = read-out: urokinase plasminogen activator (uPA), PLAU (gene 5328); assay: BSK_KF3CT_uPA: BioMAP Diversity Plus: KF3CT Assay for urokinase plasminogen activator (uPA) Biomarker Activity (AID 2283075); settings: primary human keratinocytes with fibroblasts; actives raise or lower the signal
How it was run: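 Skin co-culture (keratinocytes + foreskin fibroblasts), human primary; 24 h post-dose; uPA by ELISA; gain/loss fit vs DMSO baseline.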

CD40, CD40 (gene 958) = assay: BSK_LPS_CD40: BioMAP Diversity Plus: LPS Assay for CD40 Biomarker Activity (AID 2283076); settings: primary human HUVEC with PBMC; actives raise or lower the signal
How it was run: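 HUVEC plus PBMC co-culture stimulated with LPS; CD40 quantified by ELISA 24 h after compound dosing. Fitting was bidirectional relative to DMSO. SRB staining of parallel cultures flagged overt cytotoxicity.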

[15] = read-out: E-selectin (Homo sapiens) (UniProt P16581); assay: BSK_LPS_Eselectin: BioMAP Diversity Plus: LPS Assay for Eselectin Biomarker Activity (AID 2283077); settings: primary human HUVEC with PBMC; actives raise or lower the signal
How it was run: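 Human umbilical vein endothelial cells co-cultured with PBMC under LPS stimulation; cell-surface E-selectin measured by ELISA 24 h after dosing. Change in either direction versus DMSO, with SRB total-protein staining in parallel cultures for cytotoxicity.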

[16] = BSK_LPS_SRB: Viability Assessment in the BioMAP Diversity Plus: LPS Assay (AID 2283079); settings: primary human HUVEC with PBMC;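 also: total protein by sulforhodamine B absorbance as a cytotoxicity measure; measured one day after compound addition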
How it was run: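 Co-culture of human umbilical vein endothelial cells and PBMC, read 24 h after dosing. Total protein by 0.1% SRB staining after 10% TCA fixation, absorbance at 560 nm; bidirectional fit against DMSO.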

[17] = read-out: Interleukin-1 alpha (IL1a), IL1A (gene 3552); assay: BSK_LPS_IL1a: BioMAP Diversity Plus: LPS Assay for Interleukin-1 alpha (IL1a) Biomarker Activity (AID 2283080); settings: primary human HUVEC with PBMC; actives raise or lower the signal
How it was run: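 Human umbilical vein endothelial cells co-cultured with PBMC and stimulated with LPS; IL-1a measured by ELISA 24 h after dosing. Bidirectional fitting against DMSO; cytotoxicity checked by SRB staining in parallel cultures.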

[18] = read-out: Monocyte Chemoattractant Protein-1 (MCP1), CCL2 (gene 6347); assay: BSK_LPS_MCP1: BioMAP Diversity Plus: LPS Assay for Monocyte Chemoattractant Protein-1 (MCP1) Biomarker Activity (AID 2283081); settings: primary human HUVEC with PBMC; actives raise or lower the signal;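 as to AC50: secreted MCP-1 protein quantified by ELISA in culture supernatant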
How it was run: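 Human umbilical vein endothelial cells co-cultured with PBMC, LPS-stimulated; secreted MCP-1 measured by ELISA 24 h after compound addition. Bidirectional curve fitting against DMSO baseline; SRB total-protein staining in parallel cultures for cytotoxicity.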

[19] = read-out: Interleukin-8 (IL8), CXCL8 (gene 3576); assay: BSK_LPS_IL8: BioMAP Diversity Plus: LPS Assay for Interleukin-8 (IL8) Biomarker Activity (AID 2283078); settings: primary human HUVEC with PBMC; actives raise or lower the signal
How it was run: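 Human umbilical vein endothelial cells co-cultured with PBMC, LPS-stimulated, exposed to compound for 24 h. IL-8 quantified by ELISA; fitted in both directions against DMSO, with SRB total-protein staining of parallel cultures for cytotoxicity.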

Measured: AC50

Chain of E-selectin (Homo sapiens) (P16581 whole entry, looked up): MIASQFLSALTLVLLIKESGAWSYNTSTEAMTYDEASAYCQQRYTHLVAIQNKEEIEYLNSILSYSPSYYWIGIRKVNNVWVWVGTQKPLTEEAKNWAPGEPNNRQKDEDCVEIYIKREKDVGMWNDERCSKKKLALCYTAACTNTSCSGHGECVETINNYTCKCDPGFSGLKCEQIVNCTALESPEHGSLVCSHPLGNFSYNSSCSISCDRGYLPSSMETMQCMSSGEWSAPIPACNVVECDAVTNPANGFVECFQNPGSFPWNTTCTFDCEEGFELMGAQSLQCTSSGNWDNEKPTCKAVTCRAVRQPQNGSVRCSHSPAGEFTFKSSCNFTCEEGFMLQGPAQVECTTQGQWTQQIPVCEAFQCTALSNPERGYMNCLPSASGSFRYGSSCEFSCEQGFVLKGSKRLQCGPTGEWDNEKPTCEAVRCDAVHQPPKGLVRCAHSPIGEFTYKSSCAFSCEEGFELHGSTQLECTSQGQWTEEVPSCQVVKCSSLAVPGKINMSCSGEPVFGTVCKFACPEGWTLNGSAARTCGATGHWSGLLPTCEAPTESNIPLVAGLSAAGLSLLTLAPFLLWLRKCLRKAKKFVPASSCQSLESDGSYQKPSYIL

CC=Cc1ccc(OCC)c(O)c1
inactive: [1] | [2] | [3] | [4] | [5] | [6] | [7] | [8] | [9] | [10] | [11] | [12] | [13] | [14] | CD40, CD40 (gene 958) | [15] | [16] | [17] | [18]

CC(C=O)Cc1ccc(C(C)(C)C)cc1 (stereo not drawn)
inactive: [2] | [3] | [4] | [6] | [7] | [8] | [9] | [11] | [12] | [19] | [18]
active: [1] 31.9 µM | [5] 27.4 µM | [10] 32.4 µM | [13] 36.7 µM | [14] 31 µM | CD40, CD40 (gene 958) 27.2 µM | [15] 31.4 µM | [16] 32.6 µM | [17] 35.8 µM

CC(=O)Nc1ccc(C(=O)CCl)cc1
active: [1] 7.91 µM | [2] 9.4 µM | [3] 10.5 µM | [4] 7.32 µM | [5] 10.8 µM | [6] 26.6 µM | [7] 23.2 µM | [9] 31 µM | [10] 20 µM | [12] 28.6 µM | [13] 20 µM | [14] 30 µM | CD40, CD40 (gene 958) 5.35 µM | [15] 4.61 µM | [19] 3.91 µM | [16] 9.55 µM | [17] 4.52 µM | [18] 5.89 µM
inactive: [8]

C1=CC2C3C=CC(C3)C2C1 (stereo not drawn)
inactive: [1] | [2] | [3] | [4] | [5] | [6] | [7] | [8] | [9] | [10] | [11] | [12] | [13] | [14] | CD40, CD40 (gene 958) | [15] | [19] | [16] | [17] | [18]

CC(CN=Cc1ccccc1O)N=Cc1ccccc1O (stereo not drawn)
inactive: [1] | [2] | [3] | [4] | [5] | [6] | [7] | [8] | [9] | [10] | [12] | [13] | [14] | CD40, CD40 (gene 958) | [15] | [19] | [16] | [17] | [18]
active: [19] 0.151 µM

c1ccc2cc(Nc3ccc(Nc4ccc5ccccc5c4)cc3)ccc2c1
inactive: [1] | [2] | [3] | [4] | [5] | [6] | [7] | [8] | [9] | [10] | [11] | [12] | [13] | [14] | CD40, CD40 (gene 958) | [15] | [19] | [16] | [17] | [18]
